The source of these data is PubChem BioAssay (EPA / NIEHS).

Structures are written as SMILES. Inconclusive results are not listed. Calls of active or inactive are those of the source. The calls were made as follows, unless noted: active = hit-call score of the fitted dose curve at least 0.9, where 1 is the maximum; inactive = score below 0.9.

Test [1] has as its target Estrogen-related receptor gamma (Homo sapiens) (UniProt P62508). In words: ATG_ERRg_TRANS: Attagene TRANS-FACTORIAL HepG2 Assay for human Estrogen-Related Receptor gamma (ERRg) (AID 2282977; active = hit-call score of the fitted dose curve at least 0.9, where 1 is the maximum;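 also: hits increase reporter signal over DMSO so potencies reflect activators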). Conditions: HepG2 Attagene TRANS reporter, ERRg transactivation. In a few lines:
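Transfect HepG2 with multiple GAL4-UAS reporter transcription units; dose chemicals 24 h; isolate RNA, reverse-transcribe with oligo(dT), PCR-amplify, label with 6-FAM, digest with HpaI; size fragments by capillary electrophoresis. DMSO serves as negative control.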

Test [2] addresses Oxysterols receptor LXR-alpha (Homo sapiens) (UniProt Q13133). In words: ATG_LXRa_TRANS: Attagene TRANS-FACTORIAL HepG2 Assay for human Liver X Receptor alpha (LXRa) (AID 2282980; active = hit-call score of the fitted dose curve at least 0.9, where 1 is the maximum). Conditions: HepG2 Attagene TRANS reporter, LXRa transactivation. In a few lines: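 Chemical-induced reporter mRNA measured by RT-PCR with fluorescent labelling and capillary electrophoresis after 24 h dosing of transiently transfected HepG2 cells expressing exogenous NR-Gal4 chimeras; increases scored against DMSO baseline.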

The nature of test [3]: ATG_M_06_TRANS: Attagene TRANS-FACTORIAL HepG2 Assay for M06 Transcription Factor (Internal Marker) (AID 2282983; active = hit-call score of the fitted dose curve at least 0.9, where 1 is the maximum). Conditions: HepG2 Attagene TRANS M06 internal marker reporter. In a few lines:
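Cells: HepG2, transient multi-reporter transfection. Exposure: 24 h. Detection: RT-PCR, 6-FAM labelling, HpaI digestion (2 h, 37 °C), capillary electrophoresis. Baseline: DMSO.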

For test [4], the target named is Transcriptional activator Myb (Homo sapiens) (UniProt P10242). Nature of the test: ATG_Myb_CIS: Attagene CIS-FACTORIAL HepG2 Assay for human Myeloblastosis (Myb) Proto-Oncogene Transcription Factor (AID 2282986). Conditions: HepG2 Attagene CIS-FACTORIAL Myb reporter transcription; actives raise or lower the signal. In a few lines:
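Fluorescence signals from capillary electrophoresis of RT-PCR-amplified reporter cDNA give the read-out. Cells: HepG2 transfected with multiple cis-regulated reporter units. Exposure lasts 24 hours; DMSO defines baseline for gain or loss of signal.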

The target in test [5] is Nuclear respiratory factor 1 (Homo sapiens) (UniProt Q16656). In words: ATG_NRF1_CIS: Attagene CIS-FACTORIAL HepG2 Assay for human Nuclear Respiratory Factor 1 (NRF1) Orphan Gene (AID 2282987). Conditions: HepG2 NRF1 cis-element reporter, Attagene multiplex; actives raise or lower the signal. In a few lines:
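Transcriptional reporter readout, one component of a 52-endpoint multiplexed HepG2 panel. Exposure 24 h; mRNA detected via RT-PCR and fluorescent capillary electrophoresis; fitting in both directions against DMSO.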

Test [6] in a line: ATG_NFI_CIS: Attagene CIS-FACTORIAL HepG2 Assay for human Nuclear Factor I (NFI) (AID 2282989). Conditions: HepG2 cis-regulatory reporter, NFI response element transcription; actives raise or lower the signal. In a few lines:
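Endogenous TF activity in HepG2 cells transiently transfected with cis-element-driven multiplexed reporter units, read 24 h after dosing. Reporter mRNA quantified by RT-PCR, 6-FAM labelling, HpaI digestion and capillary electrophoresis; bidirectional fit versus DMSO.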

Test [7] concerns the target Myc proto-oncogene protein (Homo sapiens) (UniProt P01106). In words: ATG_Myc_CIS: Attagene CIS-FACTORIAL HepG2 Assay for human Myelocytomatosis (Myc) Proto-Oncogene Transcription Factor (AID 2282990). Conditions: HepG2, Attagene cis-reporter transcription factor activity; actives raise or lower the signal. In a few lines: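 HepG2 cells transiently transfected with multiple cis-promoter-driven reporter transcription units, so endogenous TF activity is read. After 24 h compound exposure, reporter mRNA was quantified by RT-PCR, 6-FAM labelling, HpaI digestion and capillary electrophoresis; bidirectional fit versus DMSO.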

A short description of test [8]: ATG_NF_kB_CIS: Attagene CIS-FACTORIAL HepG2 Assay for human Nuclear Factor Kappa B (NF-kB) (AID 2282991). Conditions: HepG2 Attagene cis-factorial NF-kB reporter mRNA; actives raise or lower the signal. In a few lines: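 HepG2, transient multi-reporter transfection, cis promoter elements (endogenous TFs). 24 h exposure. Total RNA → RT → PCR → 6-FAM label → HpaI → CE. Gain/loss vs DMSO.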

A short description of test [9]: ATG_NRF2_ARE_CIS: Attagene CIS-FACTORIAL HepG2 Assay for human Nuclear Factor Erythroid 2 Related Factor 2 (NFR2) response to Antioxidant Response Elements (ARE) (AID 2282992).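 As to AC50: reporter mRNA level measured by RT-PCR and capillary electrophoresis fluorescence.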 Conditions: HepG2 Attagene ARE/NRF2 reporter, transcription factor activity; actives raise or lower the signal. In a few lines: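 Transient MRTU transfection of HepG2; 24 h compound exposure; TriZol RNA, RT with oligo(dT), PCR, 6-FAM primer extension, HpaI cut, CE. Bidirectional fit vs DMSO.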

A short description of test [10]: ATG_Oct_MLP_CIS: Attagene CIS-FACTORIAL HepG2 Assay for human Octamer-Binding Transcription Factor (Oct) (AID 2282993). Conditions: HepG2 Attagene cis-factorial Oct reporter, mRNA; actives raise or lower the signal. In a few lines:
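HepG2 cells transiently transfected with cis-element-driven reporter transcription units (endogenous TF activity); 24 h compound exposure. Reporter mRNA quantified by RT-PCR, 6-FAM labelling, HpaI digestion and capillary electrophoresis; bidirectional fit versus DMSO baseline.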

Test [11] deals with Cellular tumor antigen p53 (Homo sapiens) (UniProt P04637). In words: ATG_p53_CIS: Attagene CIS-FACTORIAL HepG2 Assay for human p53 Transcription Factor (AID 2282994). Conditions: HepG2 p53 cis-element reporter, Attagene mRNA; actives raise or lower the signal. In a few lines:
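HepG2, transient MRTU transfection (cis promoter elements, endogenous TFs); 24 h dosing; RNA isolation, RT-PCR, 6-FAM primer extension, HpaI digest, CE fluorescence; bidirectional fit vs DMSO.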

For test [12], the target named is Hepatocyte nuclear factor 4-alpha (Homo sapiens) (UniProt P41235). In words: ATG_HNF4a_TRANS: Attagene TRANS-FACTORIAL HepG2 Assay for human Hepatocyte Nuclear Factor 4 alpha (HNF4a) (AID 2282982; active = hit-call score of the fitted dose curve at least 0.9, where 1 is the maximum). Conditions: HepG2 HNF4a transactivation reporter, mRNA readout. In a few lines: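 Cells used were human HepG2, transiently carrying GAL4-UAS reporter units read out against exogenous NR-GAL4 chimeras. Reporter transcript levels after 24 h dosing were quantified by fluorescent RT-PCR and capillary electrophoresis.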
Hepatocyte nuclear factor 4-alpha (Homo sapiens), sequence (P41235 whole entry, looked up, the tested form may be a part): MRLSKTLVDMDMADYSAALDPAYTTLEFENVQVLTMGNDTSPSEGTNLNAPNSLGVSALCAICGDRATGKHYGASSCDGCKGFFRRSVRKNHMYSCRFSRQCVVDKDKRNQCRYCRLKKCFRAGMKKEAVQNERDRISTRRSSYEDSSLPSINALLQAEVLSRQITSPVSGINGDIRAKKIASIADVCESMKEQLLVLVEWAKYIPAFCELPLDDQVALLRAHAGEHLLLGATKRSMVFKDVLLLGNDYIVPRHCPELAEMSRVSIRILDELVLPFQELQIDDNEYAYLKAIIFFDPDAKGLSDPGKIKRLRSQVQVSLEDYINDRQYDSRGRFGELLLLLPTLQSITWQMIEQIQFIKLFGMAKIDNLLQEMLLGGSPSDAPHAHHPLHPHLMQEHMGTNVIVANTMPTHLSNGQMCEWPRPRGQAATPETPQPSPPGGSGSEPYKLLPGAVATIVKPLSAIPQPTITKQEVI

Test [13] addresses Nuclear receptor subfamily 4 group A member 2 (Homo sapiens) (UniProt P43354). Nature of the test: ATG_NURR1_TRANS: Attagene TRANS-FACTORIAL HepG2 Assay for human Nuclear Receptor Related Protein 1 (NURR1) (AID 2282985; active = hit-call score of the fitted dose curve at least 0.9, where 1 is the maximum). Conditions: HepG2 Attagene TRANS reporter, mRNA readout. In a few lines: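 After 24 h chemical dosing, total RNA from transiently transfected HepG2 cells was reverse-transcribed and reporter cDNA PCR-amplified, FAM-labelled and analysed by capillary electrophoresis. Activity fitted in positive direction, DMSO as negative control.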

Test [14] deals with Oxysterols receptor LXR-beta (Homo sapiens) (UniProt P55055). Nature of the test: ATG_LXRb_TRANS: Attagene TRANS-FACTORIAL HepG2 Assay for human Liver X Receptor beta (LXRb) (AID 2282981; active = hit-call score of the fitted dose curve at least 0.9, where 1 is the maximum). Conditions: HepG2 Attagene TRANS GAL4-LXRb reporter, mRNA. In a few lines: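 In this TRANS format, exogenous chimeric NR-Gal4 protein activity, not endogenous factors, drives reporter expression in transfected human HepG2 cells. Exposure lasted 24 h; reporter mRNA was read by fluorescent capillary electrophoresis.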
Oxysterols receptor LXR-beta (Homo sapiens), sequence (P55055 whole entry, looked up, the tested form may be a part): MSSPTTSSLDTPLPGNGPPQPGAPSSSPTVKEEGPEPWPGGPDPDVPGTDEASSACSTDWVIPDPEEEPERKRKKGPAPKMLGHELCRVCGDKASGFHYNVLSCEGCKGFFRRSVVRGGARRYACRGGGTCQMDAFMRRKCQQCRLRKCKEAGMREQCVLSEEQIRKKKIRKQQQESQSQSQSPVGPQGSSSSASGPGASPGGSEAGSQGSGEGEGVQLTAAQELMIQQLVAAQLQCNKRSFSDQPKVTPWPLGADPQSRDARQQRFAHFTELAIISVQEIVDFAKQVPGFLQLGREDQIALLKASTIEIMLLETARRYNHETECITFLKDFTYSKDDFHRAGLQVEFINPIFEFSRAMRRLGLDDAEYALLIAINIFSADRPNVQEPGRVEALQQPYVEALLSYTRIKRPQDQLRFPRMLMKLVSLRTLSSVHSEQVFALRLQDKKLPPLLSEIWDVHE

Test [15] can be described thus: ATG_M_32_TRANS: Attagene TRANS-FACTORIAL HepG2 Assay for M32 Transcription Factor (Internal Marker) (AID 2282984; active = hit-call score of the fitted dose curve at least 0.9, where 1 is the maximum;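 also: transcript level of a background control reporter unit measured by RT-PCR and capillary electrophoresis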). Conditions: HepG2 Attagene TRANS M32 internal marker reporter. In a few lines:
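Human hepatoma HepG2, transient MRTU transfection, 24 h treatment. RNA → RT-PCR → fluorescent primer extension → HpaI digest (2 h, 37 C) → CE. Positive-direction fit vs DMSO.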

Test [16] can be described thus: BSK_3C_TissueFactor: BioMAP Diversity Plus: 3C Assay for Tissue Factor Biomarker Activity (AID 2282997). Conditions: BioMAP 3C HUVEC, tissue factor biomarker readout; actives raise or lower the signal. In a few lines:
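Dosing of human umbilical vein endothelial cells preceded a 24 h incubation. Tissue Factor was then read by ELISA, with increases and decreases both scored relative to DMSO controls.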

Test [17] is described as follows: BSK_3C_uPAR: BioMAP Diversity Plus: 3C Assay for Urokinase-type plasminogen activator receptor (uPAR) Biomarker Activity (AID 2282998). Conditions: BioMAP 3C HUVEC, uPAR biomarker ELISA; actives raise or lower the signal. In a few lines:
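Primary human umbilical vein endothelial cells, 3C system; surface uPAR measured by ELISA 24 h after dosing. Cytotoxicity via SRB total protein in parallel cultures; bidirectional fit against DMSO.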
Background: An ELISA detects its analyte on a solid surface through an enzyme-linked reagent.

The target of test [18] is Glucocorticoid receptor (Homo sapiens) (UniProt P04150). In words: ATG_GR_TRANS: Attagene TRANS-FACTORIAL HepG2 Assay for human Glucocorticoid Receptor (GR) (AID 2282978; active = hit-call score of the fitted dose curve at least 0.9, where 1 is the maximum;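 also: activators score as hits since higher reporter transcript over DMSO is fitted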). Conditions: HepG2 Attagene TRANS GR reporter, mRNA transcription. In a few lines: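 Measurement of GAL4-UAS-driven reporter mRNA in human HepG2 liver cells 24 h post-dosing, using RT-PCR with fluorescent labelling and capillary electrophoresis; the transfected constructs report exogenous NR-GAL4 chimera activity, fitted upward against DMSO.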

In test [19] the target is Bile acid receptor (Homo sapiens) (UniProt Q96RI1). Nature of the test: ATG_FXR_TRANS: Attagene TRANS-FACTORIAL HepG2 Assay for Farnesoid X Receptor (FXR) (AID 2282979; active = hit-call score of the fitted dose curve at least 0.9, where 1 is the maximum;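 also: hits raise reporter mRNA above DMSO so AC50 marks FXR activation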). Conditions: HepG2 Attagene TRANS FXR-GAL4 reporter transcription. In a few lines: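 Reporter transcripts from transfected HepG2 cells were measured 24 h after dosing, using RT-PCR with capillary electrophoresis of 6-FAM-labelled fragments. The read-out reflects activity of exogenous FXR-Gal4 chimera on GAL4-UAS units, with induction relative to DMSO.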
Bile acid receptor (Homo sapiens), sequence (Q96RI1 whole entry, looked up, the tested form may be a part): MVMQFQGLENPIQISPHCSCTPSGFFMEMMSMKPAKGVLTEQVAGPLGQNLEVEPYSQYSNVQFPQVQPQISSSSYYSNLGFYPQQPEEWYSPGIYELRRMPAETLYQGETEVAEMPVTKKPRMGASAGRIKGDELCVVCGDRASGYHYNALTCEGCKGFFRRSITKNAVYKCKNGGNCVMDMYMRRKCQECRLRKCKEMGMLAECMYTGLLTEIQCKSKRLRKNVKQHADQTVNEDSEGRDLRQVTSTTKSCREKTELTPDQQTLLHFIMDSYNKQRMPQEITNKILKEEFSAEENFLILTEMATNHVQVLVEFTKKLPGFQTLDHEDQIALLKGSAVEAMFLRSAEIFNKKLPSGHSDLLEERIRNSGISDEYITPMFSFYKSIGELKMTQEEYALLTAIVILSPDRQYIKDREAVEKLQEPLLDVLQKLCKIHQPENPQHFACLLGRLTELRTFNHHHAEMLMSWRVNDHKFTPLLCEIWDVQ

Myc proto-oncogene protein (Homo sapiens), sequence (P01106 whole entry, looked up): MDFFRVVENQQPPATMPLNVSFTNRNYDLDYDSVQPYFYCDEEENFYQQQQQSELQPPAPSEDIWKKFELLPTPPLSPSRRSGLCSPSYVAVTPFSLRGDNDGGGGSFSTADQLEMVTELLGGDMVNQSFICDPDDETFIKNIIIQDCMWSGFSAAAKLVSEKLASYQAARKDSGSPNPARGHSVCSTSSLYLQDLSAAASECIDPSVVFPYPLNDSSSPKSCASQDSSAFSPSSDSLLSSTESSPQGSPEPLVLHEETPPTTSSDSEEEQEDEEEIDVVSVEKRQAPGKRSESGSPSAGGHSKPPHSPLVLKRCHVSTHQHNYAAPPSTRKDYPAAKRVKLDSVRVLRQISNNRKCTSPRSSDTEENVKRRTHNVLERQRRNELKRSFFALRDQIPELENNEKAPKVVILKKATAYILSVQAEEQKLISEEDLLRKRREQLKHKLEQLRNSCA
Cellular tumor antigen p53 (Homo sapiens), sequence (P04637 whole entry, looked up): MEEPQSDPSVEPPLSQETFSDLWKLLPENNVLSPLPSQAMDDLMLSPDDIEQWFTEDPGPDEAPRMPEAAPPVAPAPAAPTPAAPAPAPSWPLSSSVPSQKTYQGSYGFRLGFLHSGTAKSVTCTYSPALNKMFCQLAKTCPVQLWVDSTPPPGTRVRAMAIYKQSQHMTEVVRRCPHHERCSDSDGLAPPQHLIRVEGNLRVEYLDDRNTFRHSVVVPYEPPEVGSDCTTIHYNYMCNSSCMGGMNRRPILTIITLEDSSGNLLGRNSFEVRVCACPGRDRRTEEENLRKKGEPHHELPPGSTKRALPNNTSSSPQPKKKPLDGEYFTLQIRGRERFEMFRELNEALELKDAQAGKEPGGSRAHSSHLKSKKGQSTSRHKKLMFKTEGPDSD
Transcriptional activator Myb (Homo sapiens), sequence (P10242 whole entry, looked up): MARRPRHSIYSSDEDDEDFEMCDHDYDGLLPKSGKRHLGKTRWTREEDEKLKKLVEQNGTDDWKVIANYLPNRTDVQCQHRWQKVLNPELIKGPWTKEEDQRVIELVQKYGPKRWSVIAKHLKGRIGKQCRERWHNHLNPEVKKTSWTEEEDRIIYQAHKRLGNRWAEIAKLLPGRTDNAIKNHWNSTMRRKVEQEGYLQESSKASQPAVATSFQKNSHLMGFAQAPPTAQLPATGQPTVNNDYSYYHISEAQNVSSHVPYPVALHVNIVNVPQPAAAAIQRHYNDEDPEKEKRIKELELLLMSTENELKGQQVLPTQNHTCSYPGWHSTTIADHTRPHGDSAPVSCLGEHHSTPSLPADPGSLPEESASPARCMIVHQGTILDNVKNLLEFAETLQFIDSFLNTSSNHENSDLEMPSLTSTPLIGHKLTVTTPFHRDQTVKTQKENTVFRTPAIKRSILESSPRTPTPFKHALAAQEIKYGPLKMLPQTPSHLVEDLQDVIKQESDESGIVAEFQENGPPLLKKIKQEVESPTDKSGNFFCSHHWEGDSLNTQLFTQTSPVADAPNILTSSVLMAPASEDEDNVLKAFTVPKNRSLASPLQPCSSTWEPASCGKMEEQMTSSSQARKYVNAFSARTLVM
Nuclear receptor subfamily 4 group A member 2 (Homo sapiens), sequence (P43354 whole entry, looked up): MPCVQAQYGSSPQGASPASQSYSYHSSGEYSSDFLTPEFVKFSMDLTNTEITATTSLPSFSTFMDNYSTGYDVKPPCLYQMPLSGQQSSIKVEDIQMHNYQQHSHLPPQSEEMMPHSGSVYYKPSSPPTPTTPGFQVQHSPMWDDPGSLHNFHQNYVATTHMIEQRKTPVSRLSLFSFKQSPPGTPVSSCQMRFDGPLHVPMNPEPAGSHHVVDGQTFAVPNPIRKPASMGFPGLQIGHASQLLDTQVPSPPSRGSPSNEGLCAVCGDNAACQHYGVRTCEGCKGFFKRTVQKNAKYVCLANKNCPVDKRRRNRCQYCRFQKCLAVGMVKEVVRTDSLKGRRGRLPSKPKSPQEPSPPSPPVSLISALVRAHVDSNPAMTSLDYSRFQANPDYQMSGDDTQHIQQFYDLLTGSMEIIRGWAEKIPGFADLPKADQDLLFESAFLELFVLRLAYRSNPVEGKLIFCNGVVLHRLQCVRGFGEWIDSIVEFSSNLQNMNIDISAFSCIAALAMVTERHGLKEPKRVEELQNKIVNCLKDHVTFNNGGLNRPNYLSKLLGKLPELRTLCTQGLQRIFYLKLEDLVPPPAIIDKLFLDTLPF
Estrogen-related receptor gamma (Homo sapiens), sequence (P62508 whole entry, looked up, the tested form may be a part): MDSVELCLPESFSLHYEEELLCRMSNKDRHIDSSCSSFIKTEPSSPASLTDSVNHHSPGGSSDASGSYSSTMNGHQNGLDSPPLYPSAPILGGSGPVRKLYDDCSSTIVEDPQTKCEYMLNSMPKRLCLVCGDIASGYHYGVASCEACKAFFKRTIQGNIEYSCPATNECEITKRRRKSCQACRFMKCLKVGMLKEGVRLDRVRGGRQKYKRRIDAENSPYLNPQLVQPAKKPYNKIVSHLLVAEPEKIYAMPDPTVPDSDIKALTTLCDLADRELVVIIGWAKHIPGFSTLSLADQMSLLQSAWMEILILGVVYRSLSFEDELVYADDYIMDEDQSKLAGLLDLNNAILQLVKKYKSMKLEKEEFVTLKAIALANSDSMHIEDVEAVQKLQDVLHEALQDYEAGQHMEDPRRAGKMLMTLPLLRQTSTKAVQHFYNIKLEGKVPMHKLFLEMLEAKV
Oxysterols receptor LXR-alpha (Homo sapiens), sequence (Q13133 whole entry, looked up, the tested form may be a part): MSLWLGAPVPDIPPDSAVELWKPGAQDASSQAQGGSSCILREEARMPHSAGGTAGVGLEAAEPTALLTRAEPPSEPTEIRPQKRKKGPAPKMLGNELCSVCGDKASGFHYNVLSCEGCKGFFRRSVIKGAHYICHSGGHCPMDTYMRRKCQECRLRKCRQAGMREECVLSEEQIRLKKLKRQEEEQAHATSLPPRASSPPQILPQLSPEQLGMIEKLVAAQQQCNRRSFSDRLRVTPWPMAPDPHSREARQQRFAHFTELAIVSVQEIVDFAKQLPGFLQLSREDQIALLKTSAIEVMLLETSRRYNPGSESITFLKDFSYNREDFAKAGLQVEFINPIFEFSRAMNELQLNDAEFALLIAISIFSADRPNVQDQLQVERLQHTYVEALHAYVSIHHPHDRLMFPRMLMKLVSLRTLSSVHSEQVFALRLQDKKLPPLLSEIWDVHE
Nuclear respiratory factor 1 (Homo sapiens), sequence (Q16656 whole entry, looked up): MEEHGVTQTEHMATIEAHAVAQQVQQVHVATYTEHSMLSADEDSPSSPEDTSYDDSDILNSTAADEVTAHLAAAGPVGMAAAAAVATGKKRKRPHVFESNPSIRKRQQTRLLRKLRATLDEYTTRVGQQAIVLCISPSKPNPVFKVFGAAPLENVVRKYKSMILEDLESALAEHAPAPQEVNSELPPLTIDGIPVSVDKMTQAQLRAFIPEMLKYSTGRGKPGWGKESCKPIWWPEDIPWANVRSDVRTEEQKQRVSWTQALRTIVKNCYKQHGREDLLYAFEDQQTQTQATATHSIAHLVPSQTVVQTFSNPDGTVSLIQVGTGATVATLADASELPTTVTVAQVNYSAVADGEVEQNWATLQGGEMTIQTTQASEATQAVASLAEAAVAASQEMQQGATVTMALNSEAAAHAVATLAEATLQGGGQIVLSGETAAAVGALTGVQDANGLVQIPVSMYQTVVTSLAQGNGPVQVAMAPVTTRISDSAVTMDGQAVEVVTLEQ

Turning to `CC(=O)CCC=C(C)C`, the outcome in test [1], in test [2], in test [3], in [4], in [5] and in [6] was inactive. Further, the result in test [7], in test [8], in test [9], in test [10] and in test [11] was inactive.

The term AC50 denotes the midpoint of the concentration-response curve, whichever way the signal moves. As to `C=C(C)C(=O)OCC(O)COc1ccc(C(C)(C)c2ccc(OCC(O)COC(=O)C(=C)C)cc2)cc1` (configuration not stated), the compound was called inactive in [1], in test [12], in [6], in test [7] and in [11]. In addition, the AC50 in test [13] is 27.4 µM (active); in test [4], 158 µM (active); in [5] it was 130 µM (active); in [9], 26.5 µM (active); in [10], 17.8 µM (active).

Consider `C=CC(=O)OCCCCCCOC(=O)C=C`, for which the compound was classed as inactive in [1], in test [2], in [14], in [12], in test [3] and in test [15]. In addition, the result in test [13], in [4], in test [5], in test [6] and in [7] was inactive. Besides, the AC50 was 6.61 µM (active) in [9]; 26.2 µM (active) in [10]; 174 µM (active) in [11]; 3.97 µM (active) in test [16]; 20 µM (active) in test [17].

As to `CCN1CCCC1=O`, the outcome in test [18], in test [19], in test [2], in [13], in [4] and in test [5] was inactive. The compound was called inactive in [6], in [7], in test [8], in [9], in test [10] and in test [11].

As to `CCOc1ccc(NC(N)=O)cc1`, the compound was classed as inactive in [18], in test [19], in [2], in test [14], in [12] and in [3]. The compound was classed as inactive in test [15], in test [13], in [4], in test [6], in test [7] and in [8]. For the same compound, the result in [10] was inactive.
